In PubChem BioAssay (NCI) one finds growth inhibition data, which are given here for 28 compounds.

This is part of a sample that, as a whole, favours compounds with a hit. Of some 79,000 tested, about 15% had one in any assay. A number with no mark means an inactive call. The source made the active and inactive calls. Rule as the data show it: active = growth inhibition above about 70%; inactive = the rest.

A short description of the experiment: NCI Yeast Anticancer Drug Screen. Data for the sgs1 mgt1 strain (AID 161).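 Also: 0% = growth of cultures given vehicle only.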 Particulars: S. cerevisiae sgs1 mgt1 strain, at 50.0 µM (retest, dose inferred, filed as 5.0), hits give high values. In a few lines:
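Genetically altered yeast, compound exposure, growth inhibition relative to vehicle.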
Regarding `CN(C)CC(CN(C)C)C(=O)/C=C/c1ccc(Cl)cc1Cl`, the growth inhibition was 99% (active).
Consider `c1ccc2c(c1)ccn2CCc1c[nH]c2ccccc12`, for which the growth inhibition was 25%.
For `Cc1ccccc1NC(=O)c1c(C)oc2c1C(=O)c1ccccc1C2=O` the value was 3%.
For `COc1ccc2nc3cccc([N+](=O)[O-])c3c(NCCNCCO)c2c1` the value was 94% (active); for `CCC(OC(C)=O)C1CC(C(C)C)CCC1C` (stereo not drawn), 39%.
With `O=S(=O)(c1cccc(C(F)(F)F)c1)N1c2ccccc2-n2cccc2C1c1cccnc1` (stereo not drawn), the growth inhibition was 98% (active).
`c1ccc(-c2cc(C3CO3)c3ccccc3n2)cc1` (stereo not drawn): the growth inhibition is 80% (active).
For the compound `COc1ccc(/C=C2\SC(=S)N(/C=C3\C(=O)N(c4ccccc4)N=C3C)C2=O)cc1OC`, the growth inhibition is 83% (active).
As for `CC1C(c2ccccc2)SC(=N)N1C` (stereo not drawn), the growth inhibition was 54%.
For `CC(/C=C/c1ccc([N+](=O)[O-])o1)=N/N1CC(CN2CCOCC2)OC1=O` (stereo not drawn) the value was 93% (active).
With `C=CC(C)(C)N1C(=O)C(C(C)=O)=C(O)C1Cc1c[nH]c2ccccc12` (stereo not drawn), the growth inhibition is 73% (active).
For `O=C1c2cccc3cccc(c23)C(=O)N1CCNCCN1C(=O)c2cccc3cccc(c23)C1=O` the value was 10%.
For `Cc1ccc([N+](=O)[O-])c2c(NCCC[N+](C)(C)[O-])c3ccccc3nc12` the value was 62%; for `COC(=O)C(Cc1c[nH]c2ccccc12)N1CN(C)c2ccccc2C1=O` (stereo not drawn), 60%.
In the case of `O=C(/N=N/C(=O)Oc1ccccc1)Oc1ccccc1`, the growth inhibition was 39%.
For `COc1cc([C@@H]2c3cc4c(cc3[C@@H](NC(=O)NO)[C@H]3COC(=O)[C@H]23)OCO4)cc(OC)c1O` the value was 2%; for `CC(C)OC(=O)NNc1cccc(Cl)c1`, 98% (active).
For `CCC(=O)C1=C(O)c2cc(OC)ccc2CC1C(=O)OC` (stereo not drawn) the value was 89% (active); for `O=S(=O)(NC1CCCC(c2ccccc2)C1)c1ccccc1` (stereo not drawn), 23%.
For the compound `COc1ccc2nc3cccc([N+](=O)[O-])c3c(NCCCCCC(=O)O)c2c1`, the growth inhibition is 99% (active).
Consider `CCO/C=C1\SC(=S)N(c2ccc(OCC)cc2)C1=O`, for which the growth inhibition is 44%.
In the case of `COc1cc(OC)c(CSCC(NC(=O)OCC2c3ccccc3-c3ccccc32)C(=O)O)c(OC)c1` (stereo not drawn), the growth inhibition is 98% (active).
For `COC(=O)c1ccccc1N=NNc1cccc(SC)c1` the value was 94% (active).
For `CC1=NN(C(=O)c2ccccc2O)C(=O)/C1=C/c1ccco1` the value was 90% (active).
For `COc1ccccc1NC(=O)c1ccc(Cl)cc1` the value was 7%.
For the compound `N#CC1OB(O)c2ccccc21` (stereo not drawn), the growth inhibition was -2%.
For `O=C(NCCNCCNC(=O)c1cc(-c2ccccc2)nc2ccccc12)c1cc(-c2ccccc2)nc2ccccc12` the value was 7%; for `CCOP(=O)(OCC)/C(C#N)=C/c1cccc(Oc2ccccc2)c1`, 96% (active).
